According to PubChem BioAssay AID463173 (ICCB-Longwood Screening Facility, Harvard Medical School, 2010):
In all, about 52,000 compounds went through this assay and about 4,300 (8.3%) were called active. Cut-off read from the data, not from the text of the source: active = survival mostly below about 52% (no sharp cut-off); inactive = mostly above about 56%. The full list was thinned out, with actives kept by preference.

What follows are compounds tested on DeltatarO mutant (assay: S. aureus survival, RN4220 and DeltatarO strains – OD600, teichoic acid synthesis inhibitors, primary screen (AID 463173)). Details: S. aureus RN4220 wild type/DeltatarO growth, OD600, 18 h, active compounds read low, concentration not given here.

SMILES | survival
CSc1ccc(/C=C/c2nc3ccccc3c(=O)n2-c2cccc(Cl)c2C)cc1 | 80% (inactive)
O=C(Nc1ccon1)c1cccn(Cc2cccc([N+](=O)[O-])c2)c1=O | 102% (inactive)
Cc1cccc(-n2c(/C=C/c3c[nH]c4ccccc34)nc3ccccc3c2=O)c1 | 26% (active)
CCSc1nnc(NC(=O)c2cccn(Cc3ccc(Cl)cc3)c2=O)s1 | 73% (inactive)
CCc1ccc(-n2nc(C)c3c2NC(=O)CSC3c2ccccc2C)cc1 (stereo not given) | 57% (inactive)
Cc1cccc(Cn2cccc(C(=O)Nc3cc(C)on3)c2=O)c1 | 73% (inactive)
Cc1cc(C)cc(-n2c(/C=C/c3cccc(F)c3)nc3ccccc3c2=O)c1 | 83% (inactive)
CSc1ccc(C(c2c(O)c3ccccc3oc2=O)c2c(C)n(C)n(-c3ccccc3)c2=O)cc1 (stereo not given) | 128% (inactive)
Cc1cccc(NC(=O)Cn2cc(C(=O)c3ccccc3)c3ccccc32)c1 | 130% (inactive)
CC(c1ccccc1)n1cncc1C(=O)N1CCCC1=O (stereo not given) | 87% (inactive)
CCc1ccc(OCC(=O)N2CCN(CCc3ccncc3)CC2)cc1 | 98% (inactive)
N#Cc1cc2c(nc1SCC(=O)Nc1ccc(Cl)c(C(F)(F)F)c1)C1CCN2CC1 | -1% (active)
O=C(Nc1ccc(Br)cc1C(=O)c1ccccc1)c1ccccc1 | -1% (active)
Nc1c(C(=O)Nc2ccc(Cl)cc2)sc2nc3c(cc12)N1CCC3CC1 | 55% (inactive)
CC(N)Cc1cn(Cc2ccccc2)c2ccccc12 (stereo not given) | 112% (inactive)
CCNCC1(c2ccc(OC)c(OC)c2)CCCC1 | 94% (inactive)
CCN(CC)C(=O)c1ccc(NC(=O)CCn2nc(-c3ccc(C)cc3)c3ccccc3c2=O)cc1 | 61% (inactive)
Cc1ccc(OCC(=O)N2CCN(CCc3ccncc3)CC2)cc1 | 86% (inactive)
Cc1nnc(NC(=O)c2cccn(Cc3ccccc3F)c2=O)s1 | 94% (inactive)
Cc1c(/C(CC(C)C)=N/O)c2ccccc2n1C | 79% (inactive)
COc1ccc(NC(=O)CN2C(=O)CN=C(c3ccccc3)c3ccccc32)c(OC)c1 | 99% (inactive)
Cc1cccc(-n2c(/C=C/c3ccccc3O)nc3ccccc3c2=O)c1 | 0% (active)
Cc1c(C(c2ccc(F)cc2)c2c(O)c3ccccc3oc2=O)c(=O)n(-c2ccccc2)n1C (stereo not given) | 89% (inactive)
O=C(COc1cccc(Cl)c1)N1CCN(CCc2ccncc2)CC1 | 47% (active)

SMILES | survival
Cc1n[nH]c(C)c1CCN | 80% (inactive)
CSc1nc2ccccc2c(=O)n1-c1ccccc1C | 95% (inactive)
Cc1ccc(Cn2cccc(C(=O)Nc3cc([N+](=O)[O-])ccc3C)c2=O)cc1 | 82% (inactive)
CCc1ccc(NC(=O)c2cccn(Cc3cccc([N+](=O)[O-])c3)c2=O)cc1 | 89% (inactive)
CC(C)c1ccc(OCC(=O)N2CCN(CCc3ccncc3)CC2)cc1 | 44% (active)
CCOC(=O)c1ccc(NC(=O)CSc2nc3c(cc2C#N)N2CCC3CC2)cc1 | 76% (inactive)
Cc1ccc(-c2nc(CN3C(=O)CN=C(c4ccccc4)c4ccccc43)c(C)o2)cc1 | 49% (inactive)
O=c1cccc2n1CC1CC2CN(c2ncnc3c2cnn3-c2ccc(Cl)cc2)C1 (stereo not given) | 52% (inactive)
Cc1cccc(C)c1OCC(=O)Nc1ccc(Cl)cc1C(=O)c1ccccc1 | 17% (active)
Cc1cccc(-n2c(/C=C/c3cn(C)c4ccccc34)nc3ccccc3c2=O)c1 | 21% (active)
COc1cccc(/C=C/c2nc3ccccc3c(=O)n2-c2ccc(Cl)cc2)c1OC | 88% (inactive)
CCC(C)c1c(O)[nH]c(=S)[nH]c1=O (stereo not given) | 82% (inactive)
CCOc1ccc(CN2C(=O)c3ccccc3Sc3ccc(C(=O)N4CCC5(CC4)OCCO5)cc32)cc1 | 74% (inactive)
COc1cccc(NC(=O)Cn2cc(C(=O)c3ccccc3)c3ccccc32)c1 | 47% (inactive)
Cc1ccc(NC(=O)N(Cc2ccc3c(c2)OCO3)C2CCN(Cc3ccccc3)CC2)cc1Cl | 128% (inactive)
CCN(CC)CCSc1nc2ccccc2c(=O)n1-c1ccc(Cl)cc1 | 148% (inactive)
O=C(COc1ccccc1Cl)N1CCN(CCc2ccncc2)CC1 | 95% (inactive)
Cc1ccccc1-n1nc(C)c2c1NC(=O)CSC2c1ccc(N(C)C)cc1 (stereo not given) | 43% (active)
CC(C)NCc1ccc2c(c1)OCO2 | 76% (inactive)
CCCCn1c(=O)c(C(=O)NC)c(O)c2ccccc21 | 99% (inactive)
CCOC(=O)c1ccc(NC(=O)c2sc3nc4c(cc3c2N)N2CCC4CC2)cc1 | 68% (inactive)
CCc1ccccc1NC(=O)c1cccn(Cc2ccccc2F)c1=O | 47% (active)
N#Cc1cc2c(nc1SCC(=O)Nc1cccc(C(F)(F)F)c1)C1CCN2CC1 | 4% (active)
CN(C)c1ccc(NC(=O)c2sc3nc4c(cc3c2N)N2CCC4CC2)cc1 | 146% (inactive)

SMILES | survival
Cc1cccc(-n2c(/C=C/c3cccc4ccccc34)nc3ccccc3c2=O)c1 | 94% (inactive)
Cc1oc(-c2ccccc2Cl)nc1CN1C(=O)CN=C(c2ccccc2)c2cc(Cl)ccc21 | 77% (inactive)
O=C(Cn1cc(C(=O)c2ccccc2)c2ccccc21)Nc1ccc(Br)cc1 | 48% (inactive)
Cc1ccc(Cn2cccc(C(=O)Nc3nc4ccc(C)cc4s3)c2=O)cc1 | 117% (inactive)
N#CSCC(=O)N1c2ccccc2CCc2ccccc21 | 3% (active)
N#Cc1cccc(NC(=O)CSc2nc3c(cc2C#N)N2CCC3CC2)c1 | 88% (inactive)
Cc1oc(-c2ccc(Cl)cc2)nc1CN1C(=O)CN=C(c2ccccc2)c2ccccc21 | 49% (inactive)
CN1C2CCC1CC(OC(=O)C1(c3ccccc3)CCCC1)C2 (stereo not given) | 116% (inactive)
CN1CCc2cc3c(c4c2C1Cc1ccccc1-4)OCO3 (stereo not given) | 12% (active)
O=C1/C(=C\c2cc3c(cc2Cl)OCO3)N2CCC1CC2 | 87% (inactive)
Cc1cc(OCC(=O)N2CCN(CCc3ccncc3)CC2)ccc1Cl | 49% (inactive)
COc1ccc(NC(=O)CCc2nc(C3=CCN(Cc4cccc(C)c4)CC3)no2)c(OC)c1 | 91% (inactive)
Cc1cccnc1-n1c(C)nc2ccccc2c1=O | 76% (inactive)
O=c1c2ccccc2nc(/C=C\c2ccc(F)cc2)n1-c1ccccc1F | 94% (inactive)
Cc1ccc(-c2nn3c(=O)cc(CN4CCN(C(=O)COc5ccc(C)c(C)c5)CC4)nc3s2)cc1 | 81% (inactive)
Nc1c(C(=O)Nc2ccc(OC(F)(F)F)cc2)sc2nc3c(cc12)N1CCC3CC1 | 99% (inactive)
CCOc1ccc2nc(NC(=O)c3cccn(Cc4ccccc4Cl)c3=O)sc2c1 | 87% (inactive)
CCCCCn1c(=O)c(C(=O)Nc2ccccc2S(N)(=O)=O)c(O)c2ccccc21 | 0% (active)
C=C1N2CCC(CC2)C1(O)c1ccc(C)cc1 (stereo not given) | 44% (active)
CC1CN2CCC3=C(CCCC3)C2(C)C1 (stereo not given) | 77% (inactive)
CN1CCN(c2csc3ccc(F)cc3c2=O)CC1 | 98% (inactive)
Cn1cc(/C=C/c2nc3ccccc3c(=O)n2-c2ccccc2)c2ccccc21 | 77% (inactive)
CCOc1ccc(CN(CCc2ccc3c(c2)OCO3)Cc2cccc(OC)c2)cc1 | 44% (inactive)
Cc1ccc(NC(=O)Cn2cc(C(=O)c3ccccc3)c3ccccc32)cc1 | 122% (inactive)

SMILES | survival
Cc1ccc(-n2c(/C=C/c3cc(Br)cs3)nc3ccccc3c2=O)cc1 | 74% (inactive)
COc1ccc(NC(=O)CN2C(=O)C(C)N=C(c3ccccc3)c3ccccc32)cc1OC (stereo not given) | 116% (inactive)
O=c1cccc2n1CC1CC2CN(c2nc(Cl)nc(Cl)n2)C1 (stereo not given) | 80% (inactive)
Cc1nc2ccccc2c(=O)n1-c1cccc(O)c1 | 96% (inactive)
Nc1c(C(=O)Nc2ccc(Cl)c(C(F)(F)F)c2)sc2nc3c(cc12)N1CCC3CC1 | 4% (active)
CCN(CC)c1ccc(C=C(C#N)C#N)cc1 | 91% (inactive)
Cc1ccc(-n2c(/C=C/c3cc(Br)cs3)nc3ccccc3c2=O)cc1C | 71% (inactive)
CC(C)Cc1nc2cccnc2n1C1CCNCC1 | 120% (inactive)
COc1ccc(-c2nc(CN3C(=O)CN=C(c4ccccc4Cl)c4cc(Cl)ccc43)c(C)o2)cc1OC | 63% (inactive)
OC1CCNC2CCCCC12 (stereo not given) | 94% (inactive)
CSc1ccc(CN2CCN(C(=O)COc3cccc(C)c3)CC2)cc1 | 84% (inactive)
Cc1ccccc1-n1c(/C=C/c2ccc(O)cc2)nc2ccccc2c1=O | 35% (active)
COc1ccc(C(c2c(O)c3ccccc3oc2=O)c2c(C)n(C)n(-c3ccccc3)c2=O)cc1 (stereo not given) | 57% (inactive)
CN1CCc2nc3sc4c(=O)[nH]c(=O)[nH]c4c3cc2C1 | 79% (inactive)
Cc1c(C(c2ccc(O)cc2)c2c(O)c3ccccc3oc2=O)c(=O)n(-c2ccccc2)n1C (stereo not given) | 47% (active)
Cc1ccccc1-n1nc(C)c2c1NC(=O)CSC2c1ccc(Cl)cc1 (stereo not given) | 21% (active)
CC(C)(C)c1ccc(C(=O)Nc2ccc(Cl)cc2C(=O)c2ccccc2)cc1 | 6% (active)
CC(C)n1cc(C(=O)N(C2CC2)C(C(=O)NC2CCCC2)c2ccccc2)cn1 (stereo not given) | 101% (inactive)
O=C1CC(c2cccnc2)Nc2ccc3ccccc3c21 (stereo not given) | 86% (inactive)
Cc1ccc(C(C)C)c(OCC(=O)N2CCN(CCc3ccncc3)CC2)c1 | 42% (active)
O=C(COc1ccccc1Cl)N1CCN(CCc2ccccn2)CC1 | 110% (inactive)
CCN(CC)C(=O)c1ccc(NC(=O)c2ccc(-c3nn(C)c(=O)c4ccccc34)cc2)cc1 | 68% (inactive)
Cc1ccccc1-n1nc(C)c2c1NC(=O)CSC2c1ccccc1C(F)(F)F (stereo not given) | 39% (active)
